Experimental data reported in ChEMBL document CHEMBL1157539, “Thousands of chemical starting points for antimalarial lead identification” (Nature, 2010).

test system: Plasmodium falciparum; test: GSK_TCMDC: Inhibition of Plasmodium falciparum 3D7 in whole red blood cells, using parasite LDH activity as an index of growth. Test compounds present at 2uM; type: functional

Row | Structure (SMILES) | Inhibition [%]
1 | FC(F)(F)c1ccc2[nH]c(-c3ccc(-c4ccc(CNCC5CCCO5)cc4)s3)nc2c1.O=C(O)C(F)(F)F (configuration not stated) | 100
2 | CCc1nc2nc(C)cc(Nc3ccc(F)c(Cl)c3)n2n1 | 90
3 | Br.Oc1ccc(CCNCCCCCCNCCc2ccc(Br)cc2)cc1O | 99
4 | O=C(/C=C/c1ccc(Cl)c(Cl)c1)N1CCC(NCc2c[nH]c3ccccc23)CC1 | 94
5 | COc1ccc(CNC2CCN(C)CC2)cc1-c1ccc(S(=O)(=O)NCc2ccccc2)c(F)c1.O=C(O)C(F)(F)F | 100
6 | O=C(Nc1ccc(C(F)(F)F)cc1)c1cccc(S(=O)(=O)NC2CCN(Cc3ccccc3)C2)c1.O=C(O)C(F)(F)F (configuration not stated) | 88
7 | Cc1cc(C)cc(OCC(O)CN(Cc2cc(Cl)cc(Cl)c2)C(=O)Nc2ccccc2Cl)c1 (configuration not stated) | 93
8 | C=CCOC(=O)N1CCC(CNCc2cccc(-c3ccc(-c4nc5cc(C(F)(F)F)ccc5[nH]4)cc3)c2)C1.O=C(O)C(F)(F)F (configuration not stated) | 100
9 | CC(=O)N(C)c1cccc(C(=O)Nc2cccc(-c3cccc(-c4nc5cccc(C)c5[nH]4)c3)c2)c1 | 89
10 | Cn1cc(C(=O)Nc2cccc(-c3cccc(-c4nc5cc(F)ccc5[nH]4)c3)c2)n(C)c1=O | 98
11 | CN(c1ccc(NC(=O)Nc2cc(C(C)(C)C)on2)cc1)c1ccnc(NCCN2CCOCC2)n1.O=C(O)C(F)(F)F | 95
12 | Clc1ccc(Nc2nc(NCc3ccccc3)nc(N/N=C/c3ccccn3)n2)cc1 | 99
13 | CCOC(=O)c1cnc2c(OC)cc(OC)c(Cl)c2c1Nc1cccc(C)c1 | 95
14 | COc1ccc(CCNC(C)Cc2ccc(C(=O)Nc3ccc(CC(C)NCCc4cccc(Cl)c4)cc3)cc2)cc1 (configuration not stated) | 100
15 | O=C(c1ccc(Cl)cc1)C1CCCN(C2CCN(CCc3ccccc3)CC2)C1 (configuration not stated) | 96
16 | Cc1nc(N)nc(N)c1C#CC1CCCC1 | 96
17 | COc1ccc(NC(=O)NC2CCN(CCCOc3ccnc4cc(Cl)ccc34)C2)cc1OC (configuration not stated) | 90
18 | Br.CCc1ccccc1OCCCON1C(=N)N=C(N)NC1(C)C | 95
19 | Cc1cccc2nc(-c3cccc(-c4ccc(NC(=O)COc5ccccc5C(N)=O)cc4)c3)[nH]c12 | 100

Row | Structure (SMILES) | Inhibition [%]
20 | CCCCOc1ccc(N2C(N)=NC(N)=NC2(C)C)cc1.Cl | 97
21 | COc1ccc2nc3cc(Cl)ccc3c(NCCO)c2c1.Cl | 100
22 | CN(C)CCNc1ncnc2c1[nH]c1ccc(Cl)cc12 | 100
23 | Nc1ncc(-c2ccc3ncccc3c2)c(N)n1.O=C(O)C(F)(F)F | 97
24 | Cc1cc(N[C@@H](Cc2ccccc2)C(=O)NCCCOC(C)C)nc(NCC2CCCCC2)n1.O=C(O)C(F)(F)F | 94
25 | COc1cccc(OC)c1CN1CCC(N(C)CCCCCCCCCN2CCC(OC(=O)Nc3ccccc3-c3ccccc3)CC2)CC1 | 98
26 | Cc1[nH]c(C)c(-c2ccc(-c3ccccc3C(F)(F)F)nc2)c(=O)c1Br | 97
27 | O=[N+]([O-])c1ccccc1C=NN=c1c2c([nH]c3ccccc13)CCCC2 | 97
28 | Cl.Clc1ccc2c(NCCCCCCCCNc3ccnc4cc(Cl)ccc34)ccnc2c1 | 99
29 | C=CCOC(=O)N1CCC(CNCc2cccc(-c3ccc(-c4nc5cccc(C)c5[nH]4)s3)c2)C1.O=C(O)C(F)(F)F (configuration not stated) | 100
30 | Nc1ncc(-c2ccc(NC(=O)Nc3cc(C(F)(F)F)ccc3F)cc2)c(N)n1.O=C(O)C(F)(F)F | 99
31 | CN(C)c1ccc(C(c2ccc(N(C)C)cc2)c2cc([N+](=O)[O-])ccc2Cl)cc1 | 96
32 | CCCCc1ccc(C(=O)NC2CCN(C[C@H](O)c3ccnc4ccc(OC)cc34)CC2)cc1 | 91
33 | COc1ccccc1CC1CCCN(C2CCC(NC(=O)c3cc4ccccc4[nH]3)CC2)C1 (configuration not stated) | 98
34 | Cc1ccccc1C1CCN(C2CCC(NC(=O)/C=C/c3cc(F)cc(F)c3)CC2)CC1 (configuration not stated) | 99
35 | CC(C)CCNC(=O)C1Cc2c([nH]c3ccc(Br)cc23)C2(CCN(Cc3ccccc3)CC2)N1 (configuration not stated) | 96
36 | COc1ccc2c(OC)ccc(CNCCCCCCNCc3ccc(OC)c4ccc(OC)cc34)c2c1.CS(=O)(=O)O | 100
37 | CN(Cc1ccc(-c2ccc(C(F)(F)F)cc2)cc1)C(=O)Cn1c(CCc2cccc(F)c2F)cc(=O)c2ccc(OCCCN3CCCCC3)cc21.O=C(O)C(O)C(O)C(=O)O | 100
